This is part of a sample that, as a whole, favours compounds with a hit. Of some 83,000 tested, about 20% had one in any assay.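 Single-dose data. Exposure time 48 hours. Values below 10 considered active.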 Values without a mark were called inactive. Activity calls are given as the source filed them.
System: HL-60(TB) leukemia
Assay: NCI-60 one-dose screen, 48 h (100 = growth as untreated, 0 = no growth, -100 = all killed)
Settings: 10 µM unless noted

| Compound | growth |
| --- | --- |
| Cc1cc(N2CCN(CCNc3ccnc4cc(Cl)ccc34)CC2)nc(N2CCOCC2)n1 | 44.8% |
| COc1ccccc1NC(=O)C1CC(c2ccc(F)cc2)=NO1 (configuration not stated) | 103% |
| CCCCn1c(=O)c2c(nc3n2CCCN3CCc2ccc(OCC(=O)NCCN(CC)CC)cc2)n(CCCC)c1=O | 67.3% |
| O=C(c1ccc(Nc2nccc(NCCCCNc3ccnc4cc(Cl)ccc34)n2)cc1)N1CCCCC1 | -22.3% (active) |
| CCOC(=O)c1c(NC(=O)c2ccc(C(C)(C)C)cc2)sc2cc(O)ccc12 | 67% |
| CCCCn1sc(=O)n(Cc2ccc(CNC(=O)OCc3ccc4c(Br)cc(Br)c(O)c4n3)cc2)c1=O | -60.6% (active) |
| Cc1cc(=O)oc2c1ccc1oc(C(=O)c3ccccc3)c(C)c12 | 75.2% |
| CCOc1ccccc1Cn1ccnc1CCc1c(Cl)c(O)cc(O)c1C(=O)OC | 106% |
| C#CCn1c(C)cc(C)c(C#N)c1=O | 101% |
| c1ccc(C2Cc3ccccc3C2=NC2CCCCC2)cc1 (configuration not stated) | 98.2% |
| O=C(CCCCCCN1CC(=O)N2[C@@H](c3ccccc3Cl)c3[nH]c4ccccc4c3C[C@H]2C1=O)NO | 55% |
| Cc1[nH]c2ccccc2c1/C=N/Nc1ncnc2sc3c(c12)CCN(CC(=O)OC(C)(C)C)C3 | 12.5% |
| COc1ccc(Nc2ccnc(NCCNc3ccnc4cc(Cl)ccc34)n2)cc1 | 39% |
| C[C@H]1[C@H](C)CC[C@]2(C(=O)N3CCN(C)CC3)CC[C@]3(C)C(=CC[C@@H]4[C@@]5(C)C/C(=C/c6ccco6)C(=O)C(C)(C)[C@@H]5CC[C@]43C)[C@H]12 | -39.1% [100 µM] (active) |
| CCOC(=O)C1=C(c2ccccc2)N=c2s/c(=C/c3ccc(Br)cc3)c(=O)n2C1c1ccc(O)cc1 (configuration not stated) | 94.9% |
| O=C(Nc1ccc(Cl)cc1)Oc1c(Cl)c(Cl)c(Cl)c(Cl)c1Cl | 98.5% |
| CCS(=O)(=O)OCCO[C@H]1Cc2cc3ccc(=O)oc3cc2OC1(C)C | 106% |
| CC(C)(O)C(=O)O | 103% |
| O=C(COc1cccc(/C=C2\CSc3ccc(Cl)cc3C2=O)c1)c1ccc(Cl)cc1 | 79.2% |

| Compound | growth |
| --- | --- |
| CCOC(=O)Nc1ccc2c(c1)/C(=N\NC(=S)NC)c1ccccc1-2 | 103% |
| CC(C)c1ccc(-n2c(=S)[nH]c3sc4cc(O)ccc4c3c2=O)cc1 | 99.4% |
| COc1ccc(-c2nnc3n(C)c(=O)c4ccccc4n23)cc1O | -22% (active) |
| CC[C@H](CO)Nc1nc(NCc2ccccc2)c2ncn(C(C)C)c2n1 | 48.1% |
| Cc1ccnc2c(NC(C)CCCN)cc(O)c(O)c12 (configuration not stated) | 7.56% (active) |
| COc1ccc(/C=C2\CCCC3C2=Nc2ccccc2NC3c2ccc(OC)cc2)cc1 (configuration not stated) | 78.2% |
| C[C@]12C[C@H](O)[C@H]3[C@@H](CCC4=CC(=O)CC[C@@]43C)[C@@H]1CC[C@@H]2C(=O)CO | 81.8% |
| Cc1ccc(C(SCC(N)C(=O)O)(c2ccc(C)cc2)c2ccc(C)cc2)cc1 (configuration not stated) | -17% (active) |
| CC1CC(C(C)(C)C)C(=O)C(C(C)(C)C)C1 (configuration not stated) | 107% |
| COc1cc(/C=C/C(=O)c2c(-c3ccc(F)cc3)nc3sc(C)nn23)cc(OC)c1OC | 12% |
| Cn1c([N+](=O)[O-])cnc1/C=C1\Oc2ccc(Br)cc2C1=O | -12% (active) |
| O=c1ccc(=O)n(-c2nc(-c3ccc([N+](=O)[O-])cc3)cs2)[nH]1 | 89% |
| CCCCCCCC(=O)SCC/C=C/[C@@H]1CC(=O)NCc2cc(ccn2)C2=N[C@@](C)(CS2)C(=O)N[C@@H](C(C)C)C(=O)O1 | 22.6% |
| C=C1C(=O)O[C@H]2[C@H]1CC/C(CNC(=O)Cc1c[nH]c3ccccc13)=C\CC[C@@]1(C)O[C@@H]21 | -52.4% (active) |
| CCN1CCN(c2ccc(Nc3cc(-c4cccnc4Nc4c(Cl)c(OC)cc(OC)c4Cl)ncn3)cc2)CC1 | 56% |
| CCOC(=O)CSc1nc2ccccc2c(=O)n1Cc1ccc(S(N)(=O)=O)cc1 | 100% |
| Cc1ccc(-c2nc(C#N)c(S(=O)(=O)n3nc(C)cc3N)o2)cc1 | 16.6% |
| C[C@H](CCC[C@H](C)OS(=O)(=O)c1ccccc1)OS(=O)(=O)c1ccccc1 | 119% |
